About 2,000 (36%) of roughly 5,500 compounds were called active. Another 18% or so got no clear call; they are omitted. Rule as the data show it: active = normalized growth mostly below about 0.91 (no sharp cut-off); inconclusive = no clear call, values can overlap the other calls; inactive = mostly above about 0.92. This is one part of the list.
Experiment: chemical genetic growth profiling, strain panel (AID 1159580);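 also: tested at 20 µM; growth read once vehicle control cultures reached saturation at 30 °C; 1 = growth at the plate median or of vehicle wells; lower values mean less growth of the strain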
Details: growth OD

Measured: normalized growth

CC(=O)N[C@@H](CC(C)C)C(=O)O
inactive: S. cerevisiae deletion strains, locus YJR066W, strain TOR1, active compounds read low 1.02 | S. cerevisiae deletion strains, locus YJR075W, strain HOC1, active compounds read low 0.992 | S. cerevisiae deletion strains, locus YKL009W, strain mrt4, active compounds read low 0.962 | S. cerevisiae deletion strains, locus YKL068W, active compounds read low 0.977 | S. cerevisiae deletion strains, locus YKL085W, strain MDH1 (second series), active compounds read low 0.972 | S. cerevisiae deletion strains, locus YKL085W, strain MDH1, active compounds read low 0.972 | S. cerevisiae deletion strains, locus YKL160W, strain elf1, active compounds read low 0.977 | S. cerevisiae deletion strains, locus YKL190W, strain CNB1, active compounds read low 0.987 | S. cerevisiae deletion strains, locus YKR001C, strain vps1, active compounds read low 1 | S. cerevisiae deletion strains, locus YKR026C, strain gcn3, active compounds read low 0.979 | S. cerevisiae deletion strains, locus YKR091W, strain srl3, active compounds read low 1 | S. cerevisiae deletion strains, locus YLL001W, strain dnm1, active compounds read low 0.944 | S. cerevisiae deletion strains, locus YLL026W, active compounds read low 0.985 | S. cerevisiae deletion strains, locus YLL041C, strain sdh2, active compounds read low 0.995 | S. cerevisiae deletion strains, locus YLR027C, strain aat2, active compounds read low 0.992 | S. cerevisiae deletion strains, locus YLR039C, strain RIC1, active compounds read low 0.958 | S. cerevisiae deletion strains, locus YLR058C, strain SHM2, active compounds read low 0.989 | S. cerevisiae deletion strains, locus YLR102C, strain apc9, active compounds read low 0.988 | S. cerevisiae deletion strains, locus YLR113W, strain HOG1, active compounds read low 1.05 | S. cerevisiae deletion strains, locus YLR221C, strain rsa3, active compounds read low 1 | S. cerevisiae deletion strains, locus YLR258W, strain gsy2, active compounds read low 0.997 | S. cerevisiae deletion strains, locus YLR262C, strain YPT6 (second series), active compounds read low 0.983 | S. cerevisiae deletion strains, locus YLR262C, strain YPT6, active compounds read low 0.954 | S. cerevisiae deletion strains, locus YLR268W, strain sec22, active compounds read low 0.985 | S. cerevisiae deletion strains, locus YLR320W, strain mms22, active compounds read low 1.02 | S. cerevisiae deletion strains, locus YLR330W, strain CHS5, active compounds read low 0.972 | S. cerevisiae deletion strains, locus YLR342W, strain FKS1 (second series), active compounds read low 0.973 | S. cerevisiae deletion strains, locus YLR342W, strain FKS1, active compounds read low 0.984 | S. cerevisiae deletion strains, locus YLR357W, strain rsc2, active compounds read low 0.99 | S. cerevisiae deletion strains, locus YLR370C, strain arc18, active compounds read low 0.982 | S. cerevisiae deletion strains, locus YLR371W, strain rom2, active compounds read low 0.982 | S. cerevisiae deletion strains, locus YLR384C, strain iki3, active compounds read low 0.976 | S. cerevisiae deletion strains, locus YLR418C, strain cdc73, active compounds read low 0.978 | S. cerevisiae deletion strains, locus YML016C, strain PPZ1, active compounds read low 0.992 | S. cerevisiae deletion strains, locus YML032C, strain rad52, active compounds read low 1 | S. cerevisiae deletion strains, locus YML120C, strain ndi1, active compounds read low 0.976 | S. cerevisiae deletion strains, locus YML124C, strain tub3, active compounds read low 0.995 | S. cerevisiae deletion strains, locus YMR058W, strain fet3, active compounds read low 0.982 | S. cerevisiae deletion strains, locus YMR078C, strain ctf18, active compounds read low 0.984 | S. cerevisiae deletion strains, locus YMR125W, strain sto1, active compounds read low 0.994 | S. cerevisiae deletion strains, locus YMR129W, active compounds read low 0.998 | S. cerevisiae deletion strains, locus YMR205C, strain PFK2, active compounds read low 0.992 | S. cerevisiae deletion strains, locus YMR223W, strain ubp8, active compounds read low 0.968 | S. cerevisiae deletion strains, locus YMR231W, strain pep5, active compounds read low 0.991 | S. cerevisiae deletion strains, locus YMR263W, strain SAP30, active compounds read low 0.998 | S. cerevisiae deletion strains, locus YMR307W, strain GAS1, active compounds read low 0.982 | S. cerevisiae deletion strains, locus YNL067W, strain RPL9B, active compounds read low 1.03 | S. cerevisiae deletion strains, locus YNL071W, strain lat1, active compounds read low 1.01 | S. cerevisiae deletion strains, locus YNL183C, strain NPR1, active compounds read low 0.958 | S. cerevisiae deletion strains, locus YNL209W, strain ssb2, active compounds read low 0.99 | S. cerevisiae deletion strains, locus YNL233W, strain BNI4, active compounds read low 1.04 | S. cerevisiae deletion strains, locus YNL248C, strain rpa49, active compounds read low 0.989 | S. cerevisiae deletion strains, locus YNL250W, strain rad50, active compounds read low 0.96 | S. cerevisiae deletion strains, locus YNL271C, strain bni1, active compounds read low 0.979 | S. cerevisiae deletion strains, locus YNL298W, strain CLA4, active compounds read low 0.976 | S. cerevisiae deletion strains, locus YNL307C, strain MCK1, active compounds read low 0.991 | S. cerevisiae deletion strains, locus YNL322C, strain KRE1 (second series), active compounds read low 0.991 | S. cerevisiae deletion strains, locus YNR049C, strain mso1, active compounds read low 0.988 | S. cerevisiae deletion strains, locus YNR052C, strain pop2, active compounds read low 0.986 | S. cerevisiae deletion strains, locus YOL006C, strain TOP1, active compounds read low 1.1 | S. cerevisiae deletion strains, locus YOL012C, strain htz1 1.43 | S. cerevisiae deletion strains, locus YOL147C, strain pex11, active compounds read low 0.98 | S. cerevisiae deletion strains, locus YOR001W, strain rrp6, active compounds read low 0.971 | S. cerevisiae deletion strains, locus YOR061W, strain CKA2, active compounds read low 0.986 | S. cerevisiae deletion strains, locus YOR069W, strain VPS5, active compounds read low 0.982 | S. cerevisiae deletion strains, locus YOR070C, strain gyp1, active compounds read low 1 | S. cerevisiae deletion strains, locus YOR080W, strain dia2, active compounds read low 0.982 | S. cerevisiae deletion strains, locus YOR083W, strain WHI5, active compounds read low 0.976 | S. cerevisiae deletion strains, locus YOR106W, strain vam3, active compounds read low 0.974 | S. cerevisiae deletion strains, locus YOR136W, strain idh2, active compounds read low 0.992 | S. cerevisiae deletion strains, locus YOR144C, strain elg1, active compounds read low 0.996 | S. cerevisiae deletion strains, locus YOR184W, strain ser1, active compounds read low 0.983 | S. cerevisiae deletion strains, locus YOR231W, strain MKK1, active compounds read low 1.02 | S. cerevisiae deletion strains, locus YOR265W, strain rbl2, active compounds read low 0.998 | S. cerevisiae deletion strains, locus YOR270C, strain vph1, active compounds read low 0.996 | S. cerevisiae deletion strains, locus YOR290C, strain snf2, active compounds read low 1.01 | S. cerevisiae deletion strains, locus YOR316C, strain cot1, active compounds read low 1 | S. cerevisiae deletion strains, locus YPL051W, strain arl3, active compounds read low 0.992 | S. cerevisiae deletion strains, locus YPL078C, strain atp4, active compounds read low 0.955 | S. cerevisiae deletion strains, locus YPL106C, strain sse1, active compounds read low 0.994 | S. cerevisiae deletion strains, locus YPL240C, strain hsp82, active compounds read low 0.979 | S. cerevisiae deletion strains, locus YPL256C, strain CLN2, active compounds read low 1.04 | S. cerevisiae deletion strains, locus YPR119W, strain clb2, active compounds read low 0.99 | S. cerevisiae deletion strains, locus YPR141C, strain kar3, active compounds read low 0.974 | S. cerevisiae deletion strains, locus YPR163C, strain tif3, active compounds read low 0.977 | S. cerevisiae deletion strains, locus YPR167C, strain met16, active compounds read low 0.985 | S. cerevisiae deletion strains, strain wtn01, active compounds read low 0.991 | S. cerevisiae strains, strain wild type, active compounds read low 0.999
